# PubChem BioAssay AID1851 (National Center for Advancing Translational Sciences (NCATS), 2009)
# Out of some 16,000 compounds screened, about 5,100 (32%) were called active. Roughly 25% stayed inconclusive and do not appear here. The list shows a part of the results. A number with no mark means an inactive call. Calls come from the whole dose curve; as a rule, active = well fitted curve in the direction sought with a large enough effect; inconclusive = small, poorly fitted or top-dose-only effect, or effect the other way; inactive = no such curve, though single readings can be large or run the other way.
# Target: Cytochrome P450 3A4 (Homo sapiens) (UniProt P08684)
# Assay: Cytochrome panel assay with activity outcomes
# Conditions: recombinant CYP, pro-luciferin dealkylation, luminescence, p450-cyp3a4; series mostly up to 57.1 µM
# % is set by controls: 0 for no effect and ±100 for the full control effect.
# Cytochrome P450 3A4 (Homo sapiens), sequence (P08684 whole entry, looked up): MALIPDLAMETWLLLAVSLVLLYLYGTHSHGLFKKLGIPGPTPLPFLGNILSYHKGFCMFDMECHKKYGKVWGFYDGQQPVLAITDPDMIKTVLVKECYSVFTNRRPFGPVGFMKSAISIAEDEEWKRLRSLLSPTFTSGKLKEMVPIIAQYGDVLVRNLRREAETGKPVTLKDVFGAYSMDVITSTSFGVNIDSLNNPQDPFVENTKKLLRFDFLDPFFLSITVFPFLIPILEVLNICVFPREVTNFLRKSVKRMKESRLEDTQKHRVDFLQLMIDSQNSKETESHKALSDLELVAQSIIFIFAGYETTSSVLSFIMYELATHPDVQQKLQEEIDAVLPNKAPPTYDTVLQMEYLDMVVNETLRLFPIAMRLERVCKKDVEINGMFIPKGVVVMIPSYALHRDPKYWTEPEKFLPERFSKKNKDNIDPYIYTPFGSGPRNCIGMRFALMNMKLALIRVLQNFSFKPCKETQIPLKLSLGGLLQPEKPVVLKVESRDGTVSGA
Structure (SMILES),"activity, negative = inhibition",AC50
Cn1c(=O)c2c(ncn2CC(COCc2ccccc2Cl)OCc2ccccc2Cl)n(C)c1=O (stereo not drawn),–,7.94 µM (active)
CCOC(=O)Cn1c(CN(Cc2ccccc2)Cc2ccccc2)nc2c1c(=O)[nH]c(=O)n2C,–,25.1 µM (active)
COc1cccc(-c2noc(Cn3nc(C)c([N+](=O)[O-])c3C)n2)c1,–,14.1 µM (active)
COc1ccc(-c2csc(NC(=O)CCn3cnc4ccccc4c3=O)n2)cc1OC,–,11.2 µM (active)
C#C[C@H](N)CCC(=O)O,–,inactive
COc1cccc(OCC(=O)NN=C2c3ccccc3-c3ccccc32)c1,–,6.31 µM (active)
CCN(CC)CC[n+]1ccc2c(C)c3[nH]c4ccccc4c3c(C)c2c1,-16.9% [at 11.4 µM],–
Cc1cc2c(=O)[nH]c(N)nc2nc1C,-3.61% [at 11.4 µM],–
COCC(=O)N1CCC2(CC1)CN(Cc1ccccc1OC)C2,–,inactive
CCN(CC)CCOc1ccc(/C(=C(\Cl)c2ccccc2)c2ccccc2)cc1,-27.7% [at 25.6 µM],–
C#CCCCO/N=C1/C[C@@H](O)[C@@H](O)[C@@H]2[C@@H]3C(=O)N(CC)C(=O)[C@H]3CC[C@H]12,-27.7% [at 11.4 µM],–
COc1cc(O)oc1C=Nc1ccc(C(F)(F)F)cc1,–,8.91 µM (active)
Clc1ccc(CSc2nnc(-c3sccc3-n3cccc3)o2)cc1,–,6.31 µM (active)
CCn1cc(C(=O)NCC(=O)OC)c2cc(OC)c(OC)cc2c1=O,–,inactive
COCC1C2CC[C@H]3C(OCc4ccc(OC)cc4)OC[C@]4(C)[C@H]3C2=C(CN4C(=O)OC(C)(C)C)[C@H](C)C1COC (stereo partly drawn),–,1.58 µM (active)
O=C(c1csnn1)N1CCC2(CC1)CN(Cc1cc(C(F)(F)F)cc(C(F)(F)F)c1)C2,–,inactive
CC(=O)c1c(C)[nH]c(C(=O)COc2ccc(C#N)cc2)c1C,–,3.16 µM (active)
COc1c(N2CCN(C(=S)Nc3ccc(F)cc3)C(C)C2)c(F)cc2c(=O)c(C(=O)O)cn(C3CC3)c12 (stereo not drawn),–,inactive
Cc1ccccc1C(=O)c1c[nH]c(C(=O)NCC2CCCO2)c1 (stereo not drawn),2.67% [at 11.4 µM],–
CC1(C)OC(=O)C(=CNCC(O)c2ccccc2)C(=O)O1 (stereo not drawn),20.4% [at 11.4 µM],–
O=P(O)(O)O[C@@H]1O[C@H](CO)[C@@H](O)[C@H](O)[C@@H]1O,-3.16% [at 11.4 µM],–

Structure (SMILES),"activity, negative = inhibition",AC50
O=C(O)[C@@H]1[C@@H](C(=O)O)[C@]23C[C@@]2(C(=O)O)[C@]2(C(=O)O)CCC3=C3CCCC312,7.71% [at 11.4 µM],–
COc1ccc(CNc2cc(-c3ccccc3OC)ncn2)c(OC)c1,–,6.31 µM (active)
CCN(CC)CCCN(Cc1cc2ccc(C)c(C)c2[nH]c1=O)C(=O)NC1CCCCC1,–,2.82 µM (active)
C[C@@H](CNC(N)=O)NC(N)=O,-2.29% [at 11.4 µM],–
CCC/C=C(\CCC)C(NS(=O)(=O)c1cccc2cccnc12)c1ccc(C(=O)OC)cc1 (stereo not drawn),–,5.01 µM (active)
O=C1Nc2ccccc2Nc2ncccc21,–,inactive
CCOC(=O)N/N=C1/C[C@@H](O)[C@@H](O)[C@@H]2[C@@H]3C(=O)N(C(C)(C)C)C(=O)[C@H]3CC[C@@H]12,-11.7% [at 11.4 µM],–
Cc1ccc(C(=O)N/N=C\c2ccc[nH]2)cc1[N+](=O)[O-],16.8% [at 2.29 µM],–
COCCCN=CC1=C(O)CC(C)(C)CC1=O,–,inactive
O=C(Cc1ccc(Cl)cc1)N1CCN(C(=O)c2ccco2)CC1,–,inactive
Cc1n[nH]c2ccccc2c1=O,-6.8% [at 11.4 µM],–
COc1cccc(/C(O)=C2/C(=O)C(=O)N(Cc3cccnc3)C2c2ccco2)c1 (stereo not drawn),–,14.1 µM (active)
COc1ccc(-c2nc3cnc(N4CCOCC4)nc3n(Cc3cccs3)c2=O)cc1,–,inactive
Cc1cc(Oc2ccccc2)nc(NCc2ccccc2)n1,7.15% [at 11.4 µM],–
O=C(c1ccco1)N1CCC2(CC1)CN(Cc1cc(C(F)(F)F)cc(C(F)(F)F)c1)C2,–,inactive
CC1=NCC[N@@+]1(CCc1ccccc1)Cc1ccccc1,-18.6% [at 11.4 µM],–
N[C@H](C(=O)O)c1cccc(O)c1,–,inactive
Cn1c(=S)c2[nH]c(SCCCc3ccccc3)nc2n(C)c1=O,-26.2% [at 11.4 µM],–
CCCC(C(=O)Nc1nccs1)c1ccccc1 (stereo not drawn),–,12.6 µM (active)
CC1(C)O[C@@H]2O[C@H]([C@H](O)CO/N=C3/[C@H]4O[C@@H]4[C@@H](O)[C@H]4[C@H]3CCn3c(=O)n(-c5ccccc5)c(=O)n34)[C@@H](O)[C@@H]2O1,-8.83% [at 11.4 µM],–
COc1ccc(O[C@H]2C=C[C@@H](c3ccccc3)O[C@H]2COC(=O)CC/C(C)=N\O[C@@H](C)CN2CCCc3nc(C)c(C)cc32)cc1,–,3.16 µM (active)

Structure (SMILES),"activity, negative = inhibition",AC50
CN=C1N[C@H](c2ccccc2)N(c2ccccc2)S1,–,31.6 µM (active)
CCC(C)(C)n1nnnc1C(C(C)C)N(CCCO)Cc1cc2cc(C)ccc2[nH]c1=O (stereo not drawn),–,2 µM (active)
COCC(=O)N1CCC2(CC1)CCN(C(=O)Nc1cccc(F)c1)CC2,–,inactive
Cc1cc2nc3[nH]c4c(Cl)cc(Cl)cc4c3nc2cc1C,-18.7% [at 11.4 µM],–
COc1ccc(Nc2ncc3nc(-c4cccs4)c(=O)n(Cc4cccc(OC)c4)c3n2)cc1,–,inactive
O=C(OCc1nnc(-c2ccccc2)o1)c1ccc2c(c1)OCCO2,–,20 µM (active)
Cn1cccc1C(=O)N1CCC2(CC1)CN(C(=O)Nc1ccccc1)C2,–,inactive
COC(=O)[C@H]1C[C@@H]1[C@H](NC(C)=O)c1ccccc1,–,inactive
COc1ccc(-n2c(N)c(C(=O)NCc3ccco3)sc2=S)cc1,–,25.1 µM (active)
COc1ccc(C(=O)NC(=S)NNC(=O)CCc2ccccc2)cc1,–,11.2 µM (active)
CC(C)(C)NC(=O)C(Cc1ccccc1)NS(=O)(=O)c1ccc2c(c1)CCC(=O)N2 (stereo not drawn),–,3.16 µM (active)
Cc1nc2c(C)cccn2c1/C(O)=C1\C(=O)C(=O)N(CCN2CCOCC2)C1c1cccs1 (stereo not drawn),–,inactive
CCCCNC(=O)CSc1nc2ccccc2c(=O)n1CCNC(C)=O,–,25.1 µM (active)
Cn1sc(NC(=O)c2ccccc2Cl)nc1=O,–,inactive
O=S(=O)(c1ccccc1)N1CCC2(CCCN(c3cccc(-c4ccccc4)c3)C2)CC1,–,3.98 µM (active)
CC(=O)C[C@H](c1ccc([N+](=O)[O-])cc1)c1c(O)c2ccccc2oc1=O,–,inactive
COc1ccc([N+](=O)[O-])cc1N(CC(O)CN(CC(C)C)CC(C)C)S(=O)(=O)c1ccccc1 (stereo not drawn),–,1.12 µM (active)
CCOC(=O)c1ccc(OC(=O)CCCCCN=C(N)N)cc1,–,inactive
CC(=O)OC[C@@H]1O[C@H](CCO/N=C(\C)CCC(=O)OC[C@@H]2O[C@H](C#Cc3ccccc3)C=C[C@@H]2Oc2ccc(C)cc2)C=C[C@@H]1OC(C)=O,–,3.16 µM (active)
O=C(NCc1ccc(Cl)cc1)c1ccc(Cl)cc1[N+](=O)[O-],–,12.6 µM (active)
Cc1ccc(NC(=S)NC(=O)c2c(-c3ccccc3Cl)noc2C)cc1,–,14.1 µM (active)

Structure (SMILES),"activity, negative = inhibition",AC50
COc1ccc(-c2ccc(N)[n+](CCCC(=O)O)n2)cc1,–,inactive
CCOC(=O)c1oc2nc(CC(C)C)c3c(c2c1N)CCC3,–,3.16 µM (active)
COc1ccccc1CNc1ncncc1-c1cccc(NS(C)(=O)=O)c1,–,0.251 µM (active)
Clc1ccc2c(NCCNC3CCCCC3)ccnc2c1,-5.83% [at 11.4 µM],–
Cc1cccc2c1Oc1ccccc1[C@@H]2NC(=O)c1ccc([N+](=O)[O-])cc1,-14% [at 11.4 µM],–
O=C1CN2CCN(CC2)CC(=O)Nc2ccc(cc2)S(=O)(=O)c2ccc(cc2)NC(=O)CN2CCN(CC2)CC(=O)Nc2ccc(cc2)S(=O)(=O)c2ccc(cc2)N1,-29.8% [at 11.4 µM],–
NC(=O)c1csc(-c2ccc(CO)o2)n1,-8.17% [at 11.4 µM],–
CC(C)NC(=O)COC(=O)c1cc(=O)[nH]c2ccccc12,1.83% [at 2.29 µM],–
O=C(O)[C@@H]1[C@@H](C(=O)Nc2ccccc2)[C@@H]2C=C[C@@H]1O2,-5.39% [at 11.4 µM],–
Cc1cc2c(nc1C)CCCN2C[C@@H](O)CN1CCN(C)CC1,0.272% [at 11.4 µM],–
Cc1ccc(C(=O)NC(=S)Nc2ccc3c(c2)OCCO3)c(C)c1,–,28.2 µM (active)
Nc1ncnc2c1ncn2C[C@@H](O)C(=O)O,1.58% [at 11.4 µM],–
CCN(CC)c1nc(Nc2ccccc2)nc(Oc2ccc(C(=O)OC)cc2)n1,–,inactive
Cc1noc(C)c1-c1cc(N(C)Cc2ccco2)ncn1,–,inactive
Cc1ccccc1C(=O)Nc1cccc(NC(=S)NC(=O)c2cccs2)c1,–,3.55 µM (active)
O=C(CCCn1cnc([N+](=O)[O-])n1)Nc1ccc(Cl)c(Cl)c1,–,14.1 µM (active)
O=C(Nc1ccccc1)OCc1cc(-c2ccc(Cl)cc2)on1,3.33% [at 2.29 µM],–
OCc1ccc(-c2nn(Cc3ccccc3)c3ccccc23)o1,–,12.6 µM (active)
COc1ccccc1CNc1ncnc2ccc(-c3ccc(C(=O)N(C)C)cc3)cc12,–,10 µM (active)
COc1ccc(S(=O)(=O)NCc2ccc(C(=O)N3CCN(c4ccccn4)CC3)cc2)cc1,–,15.8 µM (active)
